Results published in the supplement of paper PMC11732987, “Enantioselective OTUD7B fragment discovery through chemoproteomics screening and high-throughput optimisation” (Communications Chemistry, 2025).

Tests used:
Experiment in all cases: log2 ratio of Biotin-Ahx-Ub-VS probe labelling (fragment/DMSO); higher = less target engagement (more negative = stronger competition), active = hit call of the paper (q ≤ 0.05, log2 ratio ≤ -1)
Settings in all cases: compound concentration: 200 uM; treatment time: 3 h
USP34 = USP34 (UniProt Q70CQ2)
USP34, sequence (Q70CQ2 whole entry, the tested form may be a part): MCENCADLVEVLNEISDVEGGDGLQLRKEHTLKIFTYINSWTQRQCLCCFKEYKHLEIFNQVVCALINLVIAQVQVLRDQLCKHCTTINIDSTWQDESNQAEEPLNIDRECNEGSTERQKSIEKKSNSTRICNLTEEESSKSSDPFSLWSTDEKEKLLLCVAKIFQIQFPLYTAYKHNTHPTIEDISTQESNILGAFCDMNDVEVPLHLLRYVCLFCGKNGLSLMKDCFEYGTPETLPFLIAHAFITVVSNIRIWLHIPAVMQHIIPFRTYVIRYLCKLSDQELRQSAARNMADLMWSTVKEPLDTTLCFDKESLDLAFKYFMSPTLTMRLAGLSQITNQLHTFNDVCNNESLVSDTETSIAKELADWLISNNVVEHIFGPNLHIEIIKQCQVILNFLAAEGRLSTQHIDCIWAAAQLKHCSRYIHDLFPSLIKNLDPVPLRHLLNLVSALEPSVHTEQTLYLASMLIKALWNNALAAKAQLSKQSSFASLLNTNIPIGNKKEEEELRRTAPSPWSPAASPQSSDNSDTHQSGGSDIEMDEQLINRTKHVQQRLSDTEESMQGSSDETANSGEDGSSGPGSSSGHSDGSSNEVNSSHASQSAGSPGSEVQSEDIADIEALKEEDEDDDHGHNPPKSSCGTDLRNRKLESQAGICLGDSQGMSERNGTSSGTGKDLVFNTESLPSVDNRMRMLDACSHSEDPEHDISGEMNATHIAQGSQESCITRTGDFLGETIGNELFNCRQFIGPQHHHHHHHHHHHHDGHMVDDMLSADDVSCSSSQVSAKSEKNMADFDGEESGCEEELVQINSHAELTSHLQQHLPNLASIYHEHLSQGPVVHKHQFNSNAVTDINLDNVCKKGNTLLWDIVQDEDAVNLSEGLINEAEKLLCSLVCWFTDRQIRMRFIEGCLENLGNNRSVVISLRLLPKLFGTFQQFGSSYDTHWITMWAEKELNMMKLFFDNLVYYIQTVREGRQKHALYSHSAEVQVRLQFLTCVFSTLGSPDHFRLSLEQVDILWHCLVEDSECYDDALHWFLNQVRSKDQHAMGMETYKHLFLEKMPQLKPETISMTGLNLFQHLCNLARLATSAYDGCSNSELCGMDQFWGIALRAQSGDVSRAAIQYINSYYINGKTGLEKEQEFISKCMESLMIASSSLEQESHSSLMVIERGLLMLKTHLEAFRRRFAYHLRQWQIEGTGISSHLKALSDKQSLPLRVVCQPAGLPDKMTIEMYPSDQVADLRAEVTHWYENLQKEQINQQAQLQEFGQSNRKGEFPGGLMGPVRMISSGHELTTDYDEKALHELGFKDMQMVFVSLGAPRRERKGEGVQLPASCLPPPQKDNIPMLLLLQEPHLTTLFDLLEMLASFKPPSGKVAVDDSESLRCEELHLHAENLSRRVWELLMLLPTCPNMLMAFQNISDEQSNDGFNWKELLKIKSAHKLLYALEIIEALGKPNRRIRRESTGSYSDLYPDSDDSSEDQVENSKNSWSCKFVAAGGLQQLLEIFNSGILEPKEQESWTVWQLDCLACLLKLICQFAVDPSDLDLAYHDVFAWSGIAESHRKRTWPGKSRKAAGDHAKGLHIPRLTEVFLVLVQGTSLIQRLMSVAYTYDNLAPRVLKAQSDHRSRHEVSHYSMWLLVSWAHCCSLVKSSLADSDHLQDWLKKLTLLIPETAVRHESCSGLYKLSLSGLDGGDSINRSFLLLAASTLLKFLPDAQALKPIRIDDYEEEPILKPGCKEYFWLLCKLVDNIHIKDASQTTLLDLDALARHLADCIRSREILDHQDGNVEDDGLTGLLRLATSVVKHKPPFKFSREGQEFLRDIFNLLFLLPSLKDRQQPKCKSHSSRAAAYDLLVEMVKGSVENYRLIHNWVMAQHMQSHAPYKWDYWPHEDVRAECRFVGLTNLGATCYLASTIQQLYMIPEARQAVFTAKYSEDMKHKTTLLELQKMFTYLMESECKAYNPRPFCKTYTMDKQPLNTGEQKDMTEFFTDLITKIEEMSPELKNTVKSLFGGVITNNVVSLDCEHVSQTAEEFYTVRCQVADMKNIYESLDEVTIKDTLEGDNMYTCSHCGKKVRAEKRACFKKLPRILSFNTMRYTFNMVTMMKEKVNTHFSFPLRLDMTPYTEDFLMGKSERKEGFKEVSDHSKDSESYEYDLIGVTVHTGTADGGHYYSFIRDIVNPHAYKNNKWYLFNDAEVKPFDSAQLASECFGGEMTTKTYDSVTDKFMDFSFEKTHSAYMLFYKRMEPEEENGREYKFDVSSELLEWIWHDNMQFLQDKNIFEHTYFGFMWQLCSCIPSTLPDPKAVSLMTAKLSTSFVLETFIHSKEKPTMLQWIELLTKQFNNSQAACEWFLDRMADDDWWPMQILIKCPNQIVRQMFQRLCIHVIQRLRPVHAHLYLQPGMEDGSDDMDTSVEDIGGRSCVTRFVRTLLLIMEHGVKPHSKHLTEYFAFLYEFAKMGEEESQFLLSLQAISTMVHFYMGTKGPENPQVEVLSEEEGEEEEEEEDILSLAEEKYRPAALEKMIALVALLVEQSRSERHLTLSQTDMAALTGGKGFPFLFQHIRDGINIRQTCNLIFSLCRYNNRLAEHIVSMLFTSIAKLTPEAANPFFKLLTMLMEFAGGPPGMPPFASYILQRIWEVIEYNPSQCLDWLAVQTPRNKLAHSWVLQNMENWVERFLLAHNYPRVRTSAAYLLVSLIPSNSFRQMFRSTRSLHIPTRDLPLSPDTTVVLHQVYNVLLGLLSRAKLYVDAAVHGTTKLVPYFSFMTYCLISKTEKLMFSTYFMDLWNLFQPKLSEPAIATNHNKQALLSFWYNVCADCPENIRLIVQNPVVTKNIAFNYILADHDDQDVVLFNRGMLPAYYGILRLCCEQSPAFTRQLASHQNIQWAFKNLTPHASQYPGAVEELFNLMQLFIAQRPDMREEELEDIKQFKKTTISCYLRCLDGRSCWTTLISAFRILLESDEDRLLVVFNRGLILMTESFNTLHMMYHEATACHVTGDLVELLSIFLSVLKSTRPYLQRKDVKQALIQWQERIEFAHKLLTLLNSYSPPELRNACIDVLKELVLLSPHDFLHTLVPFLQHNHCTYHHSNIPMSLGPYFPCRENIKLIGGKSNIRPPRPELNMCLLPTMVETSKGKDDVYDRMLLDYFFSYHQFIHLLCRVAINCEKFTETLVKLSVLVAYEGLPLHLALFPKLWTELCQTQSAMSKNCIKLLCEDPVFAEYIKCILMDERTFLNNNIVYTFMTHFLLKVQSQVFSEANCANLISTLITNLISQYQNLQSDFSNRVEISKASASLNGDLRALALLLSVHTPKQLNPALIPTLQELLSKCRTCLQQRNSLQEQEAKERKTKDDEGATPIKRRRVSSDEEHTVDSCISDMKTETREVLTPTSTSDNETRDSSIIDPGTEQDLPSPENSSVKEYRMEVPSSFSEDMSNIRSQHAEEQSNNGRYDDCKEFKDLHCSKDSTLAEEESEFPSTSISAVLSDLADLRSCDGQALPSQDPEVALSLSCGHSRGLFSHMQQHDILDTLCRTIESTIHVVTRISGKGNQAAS
Summary of the method: (§1)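 Labelling with Biotin-Ahx-Ub-VS (0.5 µM final, 1 h) followed a 3 h triplicate treatment of HEK293T lysate (495 µg per sample, Tris/CHAPS/IGEPAL buffer with protease inhibitors) with fragment at 200 µM or vehicle. Labelled DUBs were NeutrAvidin-enriched, digested with LysC and trypsin, and run by diaPASEF LC-MS/MS. The values, average log2 fragment/vehicle ratios by unpaired t-test, come from global-median-normalised Spectronaut label-free quantities. Proteins with ≥2 unique peptides were used.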

USP36 = molecular target: T1, USP36 (UniProt Q9P275)
T1 sequence (whole entry): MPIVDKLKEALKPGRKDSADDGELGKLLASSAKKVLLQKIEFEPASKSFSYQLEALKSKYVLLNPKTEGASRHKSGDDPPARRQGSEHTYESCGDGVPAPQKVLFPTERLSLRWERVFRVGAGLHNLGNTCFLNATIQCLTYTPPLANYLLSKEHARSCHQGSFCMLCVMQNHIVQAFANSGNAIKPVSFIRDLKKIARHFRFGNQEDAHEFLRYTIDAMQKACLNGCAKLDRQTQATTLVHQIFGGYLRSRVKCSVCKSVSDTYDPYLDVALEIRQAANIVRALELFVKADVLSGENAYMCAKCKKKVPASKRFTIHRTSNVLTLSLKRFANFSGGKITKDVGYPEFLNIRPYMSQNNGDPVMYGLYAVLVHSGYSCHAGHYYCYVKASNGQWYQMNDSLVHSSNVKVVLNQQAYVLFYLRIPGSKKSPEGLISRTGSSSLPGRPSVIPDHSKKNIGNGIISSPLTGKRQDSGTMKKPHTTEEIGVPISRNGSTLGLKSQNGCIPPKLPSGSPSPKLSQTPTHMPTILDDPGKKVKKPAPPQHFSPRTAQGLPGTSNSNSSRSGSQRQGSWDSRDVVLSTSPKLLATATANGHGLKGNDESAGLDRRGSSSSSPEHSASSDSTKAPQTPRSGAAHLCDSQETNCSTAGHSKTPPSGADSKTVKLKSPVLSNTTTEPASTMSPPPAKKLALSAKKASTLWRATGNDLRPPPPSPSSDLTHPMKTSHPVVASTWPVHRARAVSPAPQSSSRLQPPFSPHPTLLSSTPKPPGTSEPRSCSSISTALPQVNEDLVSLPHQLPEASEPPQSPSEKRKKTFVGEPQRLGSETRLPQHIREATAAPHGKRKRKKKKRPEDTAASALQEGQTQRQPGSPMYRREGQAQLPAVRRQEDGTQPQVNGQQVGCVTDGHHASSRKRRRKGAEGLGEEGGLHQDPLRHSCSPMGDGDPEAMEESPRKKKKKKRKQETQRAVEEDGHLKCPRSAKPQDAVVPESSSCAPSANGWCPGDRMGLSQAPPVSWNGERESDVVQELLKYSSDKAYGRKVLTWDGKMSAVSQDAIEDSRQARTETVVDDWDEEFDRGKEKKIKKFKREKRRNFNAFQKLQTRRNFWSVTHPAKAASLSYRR
Summary of the method: as §1

USP38 = molecular target: T2, USP38 (UniProt Q8NB14)
T2 sequence (whole entry): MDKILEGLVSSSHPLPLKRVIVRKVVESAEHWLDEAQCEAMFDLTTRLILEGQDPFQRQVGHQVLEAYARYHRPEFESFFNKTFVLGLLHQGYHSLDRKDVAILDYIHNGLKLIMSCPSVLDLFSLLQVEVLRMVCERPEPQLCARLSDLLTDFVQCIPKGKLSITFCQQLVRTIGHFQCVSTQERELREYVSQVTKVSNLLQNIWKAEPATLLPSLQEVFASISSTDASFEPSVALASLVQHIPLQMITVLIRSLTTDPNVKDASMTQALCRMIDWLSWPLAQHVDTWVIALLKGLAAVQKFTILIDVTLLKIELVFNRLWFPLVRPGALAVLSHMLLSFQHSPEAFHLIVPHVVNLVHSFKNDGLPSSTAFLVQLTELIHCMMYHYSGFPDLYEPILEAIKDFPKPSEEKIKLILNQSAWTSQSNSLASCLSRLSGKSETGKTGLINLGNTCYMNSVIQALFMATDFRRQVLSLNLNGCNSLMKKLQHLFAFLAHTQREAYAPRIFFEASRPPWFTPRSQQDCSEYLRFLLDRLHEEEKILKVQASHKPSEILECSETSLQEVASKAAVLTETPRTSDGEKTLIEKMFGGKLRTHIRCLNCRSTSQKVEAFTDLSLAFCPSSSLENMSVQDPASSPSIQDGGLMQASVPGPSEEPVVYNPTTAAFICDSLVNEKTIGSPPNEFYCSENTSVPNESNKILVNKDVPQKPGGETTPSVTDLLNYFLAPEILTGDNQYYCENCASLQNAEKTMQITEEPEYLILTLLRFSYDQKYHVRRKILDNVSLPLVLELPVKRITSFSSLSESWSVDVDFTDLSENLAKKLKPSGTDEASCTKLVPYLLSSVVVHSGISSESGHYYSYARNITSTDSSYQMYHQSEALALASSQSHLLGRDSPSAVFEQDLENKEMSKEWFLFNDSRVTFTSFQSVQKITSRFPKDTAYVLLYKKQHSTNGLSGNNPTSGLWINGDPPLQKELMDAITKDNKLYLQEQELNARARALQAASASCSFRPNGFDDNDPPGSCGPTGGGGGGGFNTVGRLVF
Summary of the method: as §1

USP39 = molecular target: T3, USP39 (UniProt Q53GS9)
T3 sequence (whole entry): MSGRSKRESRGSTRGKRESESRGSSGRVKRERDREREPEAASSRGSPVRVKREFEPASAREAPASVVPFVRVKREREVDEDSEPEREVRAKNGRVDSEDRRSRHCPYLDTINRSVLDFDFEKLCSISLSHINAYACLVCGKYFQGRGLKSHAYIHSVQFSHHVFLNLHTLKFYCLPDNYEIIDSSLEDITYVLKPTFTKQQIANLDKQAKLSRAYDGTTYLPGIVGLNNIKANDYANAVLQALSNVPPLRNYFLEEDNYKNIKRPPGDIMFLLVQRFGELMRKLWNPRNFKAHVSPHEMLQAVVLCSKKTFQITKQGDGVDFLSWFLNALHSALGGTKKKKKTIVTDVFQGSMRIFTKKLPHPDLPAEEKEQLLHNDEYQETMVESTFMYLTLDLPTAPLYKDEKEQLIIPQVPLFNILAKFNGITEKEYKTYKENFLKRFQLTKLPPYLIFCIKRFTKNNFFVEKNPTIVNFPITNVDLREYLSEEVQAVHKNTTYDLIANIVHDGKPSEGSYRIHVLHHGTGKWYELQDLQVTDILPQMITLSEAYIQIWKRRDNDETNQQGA
Summary of the method: as §1

USP4 = molecular target: T4, USP4 (UniProt Q13107)
T4 sequence (whole entry): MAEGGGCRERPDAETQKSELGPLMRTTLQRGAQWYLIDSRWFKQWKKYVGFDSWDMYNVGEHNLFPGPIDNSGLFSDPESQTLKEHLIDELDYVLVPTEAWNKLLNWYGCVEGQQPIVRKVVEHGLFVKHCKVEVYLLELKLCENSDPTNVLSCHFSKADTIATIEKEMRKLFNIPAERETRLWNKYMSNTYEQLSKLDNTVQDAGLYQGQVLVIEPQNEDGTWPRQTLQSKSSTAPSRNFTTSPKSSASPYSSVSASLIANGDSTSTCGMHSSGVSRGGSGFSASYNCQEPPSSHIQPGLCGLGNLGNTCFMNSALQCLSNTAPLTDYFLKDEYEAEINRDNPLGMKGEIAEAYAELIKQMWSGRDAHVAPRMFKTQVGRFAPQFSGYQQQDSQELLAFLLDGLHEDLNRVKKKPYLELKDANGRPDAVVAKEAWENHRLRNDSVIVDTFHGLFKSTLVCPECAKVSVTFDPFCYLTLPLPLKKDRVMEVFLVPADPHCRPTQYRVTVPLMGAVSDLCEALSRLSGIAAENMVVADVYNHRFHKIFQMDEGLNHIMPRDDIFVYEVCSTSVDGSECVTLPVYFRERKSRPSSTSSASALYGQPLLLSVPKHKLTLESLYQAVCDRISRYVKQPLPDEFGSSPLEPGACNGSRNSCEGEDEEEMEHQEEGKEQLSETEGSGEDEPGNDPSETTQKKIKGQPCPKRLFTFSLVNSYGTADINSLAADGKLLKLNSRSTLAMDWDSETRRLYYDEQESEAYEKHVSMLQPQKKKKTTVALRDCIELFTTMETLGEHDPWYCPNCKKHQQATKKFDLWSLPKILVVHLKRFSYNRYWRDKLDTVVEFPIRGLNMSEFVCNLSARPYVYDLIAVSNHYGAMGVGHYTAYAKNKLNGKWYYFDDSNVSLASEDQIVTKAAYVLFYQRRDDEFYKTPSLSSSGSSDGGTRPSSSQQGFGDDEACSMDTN
Summary of the method: as §1

Measured: log2 ratio of Biotin-Ahx-Ub-VS probe labelling

N#Cc1ccc(Cl)cc1NC(=O)CCl
inactive: USP34 -0.22 | USP36 0.137 | USP38 -0.0529 | USP39 -0.0922 | USP4 -0.0565
